Screens as filed in PubChem.
Sm TGR inh: qHTS Assay for the Inhibitors of Schistosoma Mansoni Peroxiredoxins. hit rate 3% among 360,000. Potency, µM (top dose mostly 114 µM), inactives show at the top dose activity change, negative = inhibition, most hits filed as inhibitors. AID 485364, 2010. purified TGR, DTNB reduction, TNB absorbance 405 nm; further: nearly all actives have a fitted effect of over 60% in size
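First, TGR (20 nM dispensed) and NADPH were mixed with compound. Second, a 15 min room-temperature incubation followed. Third, further NADPH and then DTNB were added to start the reaction. Finally, TNB absorbance was monitored kinetically.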
LmPK inh: qHTS Assay for Inhibitors of Leishmania Mexicana Pyruvate Kinase (LmPK); purified LmPK, Kinase-Glo ATP luminescence, 1 h; Potency, µM (doses to about 57.5 µM), for the others: at the top dose activity change, negative = inhibition, hits mostly inhibitors; hit rate 0.37% among 290,000; AID 1721, 2009
Target sequence (Q27686 whole entry, looked up): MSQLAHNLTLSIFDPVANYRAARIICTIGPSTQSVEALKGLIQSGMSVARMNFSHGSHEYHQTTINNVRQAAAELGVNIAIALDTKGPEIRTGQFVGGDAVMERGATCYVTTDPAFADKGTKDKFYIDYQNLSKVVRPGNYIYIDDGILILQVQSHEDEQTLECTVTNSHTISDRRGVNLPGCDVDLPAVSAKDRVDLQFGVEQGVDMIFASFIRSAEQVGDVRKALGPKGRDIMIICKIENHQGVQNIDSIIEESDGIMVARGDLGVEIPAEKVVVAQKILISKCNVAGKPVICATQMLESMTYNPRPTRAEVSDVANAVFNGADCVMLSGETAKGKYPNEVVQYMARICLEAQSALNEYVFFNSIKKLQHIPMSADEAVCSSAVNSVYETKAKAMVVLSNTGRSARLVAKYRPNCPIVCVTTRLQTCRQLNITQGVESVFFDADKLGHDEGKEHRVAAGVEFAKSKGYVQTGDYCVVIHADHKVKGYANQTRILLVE
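ATP generated from ADP (0.1 mM) and PEP (0.5 mM) by 0.1 nM LmPK over 1 h at room temperature (pH 7.2 imidazole buffer) was detected by coupled luciferase luminescence. Values were normalized to uninhibited and no-enzyme wells.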
RE007 growth inh: qHTS Assay for Inhibitors of the HIV-1 protein Vpr | hit rate 0.21% among 360,000 | S. pombe RE007 Vpr strain, BacTiter-Glo ATP luminescence, 24 h | Potency, µM (top dose mostly 92.2 µM), for the others: at the highest dose activity change, negative = less growth, actives largely listed as inhibitors; active means well fitted falling curve with a large enough effect; inconclusive means small, poorly fitted or top-dose-only effect; inactive means no such curve, though single readings can be large or run the other way; further: nearly all actives have a fitted effect of over 50% in size
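Fission yeast RE007 carrying one integrated HIV-1 vpr copy, seeded at OD 0.01 in PMG+AL medium with 23 nL pinned compound. Grown 24 h at 30 degrees; viability read by BacTiter-Glo luminescence after 5 min.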
Tb PYK inh: qHTS of Trypanosoma Brucei Inhibitors; TbPYK enzyme, Kinase-Glo Plus ATP luminescence, 45 min; pyruvate kinase (Trypanosoma brucei), Q57TT1; Potency, µM (top dose mostly 76.8 µM), for inactives: at the top dose activity, negative = inhibition, most hits filed as inhibitors; hit rate 0.12% among 410,000; further: nearly all actives have a fitted effect of over 50% in size
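In this concentration-response screen, enzyme-free wells defined baseline while DMSO plates tracked drift. Each reaction combined TbPYK, substrate, compound and 130 uM ADP for 45 min at room temperature. Kinase-Glo Plus luminescence gave the signal.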
The depositor's hits bear a star; ? = inconclusive; . = no result shown; [ ] = another dose, or the depositor's remark. The list is not random: actives were taken first. Their share in the collection is about 3%. Unless noted, the call rests on the fitted dose curve; in most records, active means well fitted curve in the direction sought with a large enough effect; inconclusive means small, poorly fitted or top-dose-only effect, or another doubt; inactive means no such curve, though single readings can be large; an effect the other way counts as inactive or inconclusive. On the % scale 0 is the no-effect control and ±100 the full control effect; potency means the concentration at half of the fitted maximal effect.

SMILES | Sm TGR inh | LmPK inh | RE007 growth inh | Tb PYK inh
Cc1ccc(S(=O)(=O)Nc2cc3c(cc2N2CCOCC2)n(C)c(=O)n3C)c(C)c1 | ? | . | . | -3.5%
O=C(Nc1cccc(Oc2ccccc2)c1)c1ccc(-n2cncn2)c2ccoc12 | . | . | -3.2% | -3.1%
CCn1c(CN2CCN(c3cccc(Cl)c3)CC2)nc2c1c(=O)[nH]c(=O)n2C | 2.4% | . | . | 3.1%
COc1cccc(NC(=O)Nc2cccc(C(=O)O)c2)c1 | -0.5% | -23.0% | 4.5% | 2.4%
CC(=O)C(C(C)=O)c1c(Cl)c(O)c(O)c2c(C(=O)c3ccccc3)coc12 | 2.51µM* | 11.2µM* | 6.6% | ?
CCOC(=O)c1cc(-c2ccc(C)cc2)n(CC(=O)Nc2ccc(OC)cc2OC)c1C | 0.6% | . | . | 1.4%
O=c1n2c(c(O)n1C1CCCCC1)C(c1ccccc1)=Nc1ccccc1C2 | . | . | 6.1% | 3.8%
COc1ccc(Cn2c(C(=O)O)c(CNCCc3ccco3)c3ccc(C)cc32)cc1 | -5.4% | . | . | 3.0%
c1ccc(CN=C2NN=C(c3ccccc3)CS2)cc1 | -16.6% | -13.1% | -9.9% | -11.5%
CC(C)C(C(=O)NCC1CCCO1)N(CC1CCCO1)C(=O)CNS(=O)(=O)c1ccccc1 (stereo not given) | 0.0% | -4.4% | 10.4% | -2.0%
Cc1ccc2nsnc2c1S(=O)(=O)Nc1cccc2nsnc12 | 44.7µM* | 1.6% | -3.0% | -11.6%
Cc1ccccc1C1=CCN(c2ncc(NC(=O)c3ccc(Cl)cc3)cc2C(=O)O)CC1 | 39.8µM* | . | . | 5.3%
CC(C)(C)C(=O)Oc1ccc(S(=O)(=O)Nc2ccccc2C(=O)NCC(=O)O)cc1 | . | . | . | -9.8%
CCn1c(C)cc(/C=C2\NC(=O)N(CC(=O)Nc3cccc(C)c3)C2=O)c1C | -33.0% | 4.1% | -4.1% | 0.4%
COC(=O)c1ccccc1NC(=O)CSc1nc2ccccc2nc1Cc1ccccc1OC | 0.0% | . | . | 5.3%
N/C(=N\OC(=O)c1ccc2ccccc2c1)c1ccccn1 | -4.6% | 14.1µM* | -14.5% | ?
O=C(/C=C/c1ccco1)NC(=S)Nc1ccccc1N1CCCC1 | . | 1.4% | 1.0% | 0.3%
COCCN(C(=O)CCc1nnc(Cc2c[nH]c3ccccc23)o1)C(C)C | 20µM* | 0.0% | 3.6% | -16.7%
CCOc1ccc(OCC)c(NS(=O)(=O)c2c(C)[nH]c(=O)[nH]c2=O)c1 | 7.9% | . | . | 3.7%[15.4 µM]
Cc1ccccc1-c1nc(CS(=O)(=O)CC(=O)NC2CCCCC2C)c(C)o1 (stereo not given) | ? | 1.0% | 1.3% | -0.9%
Fc1ccc(-n2c(-c3ccc4c(c3)OCO4)n[nH]c2=S)cc1Cl | -6.7% | 14.1µM* | 19.1% | 3.98µM*
CCOc1cc(/C=N/Nc2nnc(C)n2N)ccc1O | 50.1µM* | -1.0% | 7.0% | 1.9%
Cc1ccc(CCC(=O)Nc2nccs2)o1 | 44.7µM* | 3.7% | -0.4% | -2.1%
COC(=O)C1=C(C(=O)OC)C(c2cc(Br)ccc2O)c2sc(=O)[nH]c2S1 (stereo not given) | ? | -2.0% | -2.8% | -16.1%
Cc1ccc2nsnc2c1N | -14.8% | -2.3% | -6.5% | 7.4%
SMILES | Sm TGR inh | LmPK inh | RE007 growth inh | Tb PYK inh
CN1C(=O)CC(c2ccco2)Sc2ccccc21 (stereo not given) | 39.8µM* | -0.7% | -2.4% | -7.8%
O=C(c1ccc(Br)o1)N1CCN(c2ccccn2)CC1 | -0.7% | 0.6% | -2.7% | 1.2%
CCS(=O)(=O)c1cc([N+](=O)[O-])c(Sc2ccccc2NC(C)=O)s1 | 2.82µM* | 6.8% | 7.9% | -33.3%
CN(C(=O)c1ccco1)c1nnc(C23CC4CC(CC(C4)C2)C3)s1 | 7.3% | 1.7% | 4.6% | -1.8%
CCOc1ccc(Nc2nc(N)nc(CCl)n2)cc1 | 25.1µM* | -21.2% | 2.3% | -6.6%
Fc1ccc(NC(=S)Nc2cccnc2)c(Cl)c1 | 17.8µM* | 0.6% | 23.4% | -2.8%
O=C(O)CN1C(=O)/C(=C/C=C/c2ccccc2)SC1=S | -7.6% | 4.8% | 6.4% | -11.3%
Cc1ccc(-n2c(Cc3cccc4ccccc34)n[nH]c2=S)c(C)c1 | 2.4% | -12.0% | 1.0% | ?
N#Cc1ccccc1Sc1ccccc1C(=O)NCC(c1ccco1)N1CCCC1 (stereo not given) | -2.1% | . | -13.3% | -2.3%
Cn1nnnc1Sc1ncnc2scc(-c3ccc(C(F)(F)F)cc3)c12 | -31.4% | . | . | -9.4%
Cc1cc(NS(=O)(=O)c2ccc(NC(=S)NC(=O)c3ccc(Br)cc3)cc2)no1 | 50.1µM* | 2.5% | -4.4% | -9.7%
Cc1ccc(S(=O)(=O)N2CC(CO)=CCC2c2ccccc2)cc1 (stereo not given) | . | . | -9.4% | .
Cc1cc(Cl)ccc1N(CC(=O)NCCSCc1ccco1)S(C)(=O)=O | 17.8µM* | 10.3% | 13.6% | -7.9%
Cc1cc(Br)ccc1NC(=O)c1ccc(NS(=O)(=O)c2c(C)noc2C)cc1 | -9.7% | . | . | -3.6%
CCOc1cc(/C=C2\C(=O)N(Cc3ccco3)C(C)=C2C(=O)OC)ccc1O | . | 0.3% | 7.6% | ?
COc1ccc(-n2ccnc(NCc3ccc(C)cc3)c2=O)cc1OC | 5.6% | . | . | 0.3%
N#CC(C#N)=Cc1cc2ccccc2nc1N1CCCCC1 | 5.01µM* | 1.3% | -24.9% | 4.8%
CCc1ccc(CNC(=O)c2sc3ncnc(N(C)C4CCCCC4)c3c2C)cc1 | 7.7% | . | . | -4.2%
COc1ccc(C(C)=O)cc1CSc1nnnn1-c1ccc(O)cc1 | 7.08µM* | 13.2% | 4.7% | 0.8%
Nc1nc(CN2CCN(Cc3ccccc3)CC2)nc(Nc2ccccc2)n1 | ? | 4.8% | 1.7% | 1.1%
Cc1ccc(/C=N/n2c(-c3cccnc3)n[nH]c2=S)o1 | 28.2µM* | 13.2% | 8.0% | ?
C=CCn1c(O)c(CN2CCOCC2)c(C)c(C#N)c1=O | 39.8µM* | -1.1% | 3.5% | -10.7%
COc1ccccc1OCc1nc2ccccc2[nH]1 | -1.8% | -16.5% | 0.5% | 6.2%
COc1cc(NC(=O)c2ccco2)c(C(=O)O)cc1OC | 39.8µM* | 0.1% | 0.2% | 0.7%
CC(=O)Nc1ccc(/C=N/NC(=O)c2cc(-c3ccco3)nc3ccccc23)cc1 | 14.1µM* | 2.0% | 31.7% | 0.9%
SMILES | Sm TGR inh | LmPK inh | RE007 growth inh | Tb PYK inh
CCCCS(=O)(=O)N1C2=NC(C(=O)OC)=C(C(=O)OC)[C@@H]3Nc4ccccc4[C@]23C[C@H]1C(=O)OC | . | 0.1%[11.5 µM] | . | .
COC(=O)COC(=O)c1ccc(Oc2nc(OC)nc(N(C)C)n2)cc1 | 2.24µM* | 0.4% | 38.9%[3.69 µM] | .
O=c1c2ccccc2nc(COc2ccccc2)n1/N=C/c1ccco1 | 39.8µM* | 4.6% | -4.8% | 2.7%
Cc1ccc(S(=O)(=O)N/N=C/c2ccc(O)cc2O)cc1[N+](=O)[O-] | -5.2% | 9.2% | 0.0% | -6.1%
O=C(CC(c1ccco1)C1CCCCC1=O)c1ccco1 (stereo not given) | 50.1µM* | 3.5% | 11.6% | -14.0%
CCOC(=O)C1(Cc2cccc(OC)c2)CCCN(C(=O)c2cc(CC(C)C)[nH]n2)C1 (stereo not given) | 2.4% | -0.5% | 3.3% | -4.2%
Cc1cccc(NC(=O)CSc2nnc(-c3ccco3)c(-c3ccco3)n2)c1C | 3.55µM* | 12.2% | 6.9% | ?
CCN(CC(=O)Nc1ccc(NC(C)=O)cc1)C(=O)/C=C/c1ccccc1 | 4.6% | . | -5.1% | 1.6%
CCOC(=O)C#CC(CCc1ccccc1)OS(N)(=O)=O (stereo not given) | 11.2µM* | 1.1% | 3.9% | -9.8%
O=C(NCc1ccc2[nH]c3c(c2c1)CCCC3)N1CCOCC1 | 35.5µM* | -11.7% | . | .
